Screens: PubChem, National Center for Advancing Translational Sciences (NCATS)
USP1 inh: inhibitors of human USP1/UAF1 deubiquitinase. AID 743255. recombinant USP1/UAF1, Ub-Rhodamine cleavage fluorescence. Potency, µM (titrated, usually from 57.1 µM), for the others: at the highest dose activity change, negative = inhibition, usual class: inhibitors. 0.23% of 390,000 active; further: potency means the concentration at half of the fitted maximal effect; nearly all actives have a fitted effect of over 60% in size
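Step one: compound is pinned into 1nM USP1/UAF1 in HEPES pH 7.8 buffer with TCEP. Step two: 15 min room-temperature incubation. Step three: Ub-Rho (150nM final) starts cleavage, tracked by fluorescence over six one-minute reads.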
Tau ThT inhib: blocks human tau fibril formation measured by thioflavin T. P10636. recombinant tau K18 P301L, heparin-induced fibrillization, ThT fluorescence. Potency, µM (series often up to 57.4 µM), for the others: top-dose activity, negative = inhibition, most hits filed as inhibitors. 2.1% of 270,000 active; further: potency means the concentration at half of the fitted maximal effect; nearly all actives have a fitted effect of over 55% in size
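Heparin-induced (20 uM) aggregation of recombinant human K18 P301L tau, 15 uM unlabeled with 0.24 uM labeled, pH 7 acetate buffer, 6 hr at 37 C with compound. Fibrils quantified by 30 uM ThT fluorescence after 1 hr ambient incubation.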
Tau fibril FP: tau fibrillization inhibition (FP) | 0.39% of 280,000 active | K18 P301L tau heparin fibrillization, Alexa594 FP, 6 h | Potency, µM (series often up to 57.7 µM), for the others: top-dose activity, negative = inhibition, hits mostly inhibitors | AID 1468; further: potency means the concentration at half of the fitted maximal effect; nearly all actives have a fitted effect of over 55% in size
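Recombinant K18 P301L […], labeled with Alexa 594 at 0.24 uM over 15 uM unlabeled; heparin inducer 20 uM final; 37 C, 6 hr; FP endpoint.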
Coupling enz: coupling enzyme interference in Giardia aldolase counter-screen; coupling enzyme system counterscreen, AmpLite Red fluorescence; activity change, negative = inhibition, % at 58.2 µM, hits read low; 0.67% of 290,000 active; AID 2472; in the data active means activity change below about -30%
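Fluorescence at 525 nm excitation and 598 nm emission measured inhibition of the coupled detection system without aldolase. Compounds (at 57.5 uM final) were preincubated 10 min at room temperature with coupling enzyme reagent before a 20 min substrate/AmpLite Red step.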
Tau fluor counter: counter-screen for tau fibril formation inhibitors; 0.93% of 280,000 active; Potency, µM (highest dose often 57.7 µM), without a hit: at the top dose activity change, negative = decrease; AID 1463; tau K18 P301L (four-repeat tau fragment) Alexa594 fluorescence, heparin fibrillization; further: potency means the concentration at half of the fitted maximal effect; nearly all actives have a fitted effect of over 55% in size
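Human K18 P301L tau (15 uM unlabeled plus 0.24 uM Alexa 594-labeled, final) in 100 mM sodium acetate pH 7 was mixed with compound and 20 uM heparin and incubated 6 hr at 37 C.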
Active calls of the source: *; [ ] = another dose, or the depositor's remark. Sampled rows, rich in hits. Any-hit rate of the full collection: about 2.3%. Unless noted, the call rests on the fitted dose curve; in most records, active means well fitted curve in the direction sought with a large enough effect; inconclusive means small, poorly fitted or top-dose-only effect, or another doubt; inactive means no such curve, though single readings can be large; an effect the other way counts as inactive or inconclusive. On the % scale 0 is the no-effect control and ±100 the full control effect.

For CC(=O)Nc1ccc(S(=O)(=O)N2CCN(c3nc(NC4CCCC4)c4ccccc4n3)CC2)cc1 the results were USP1 inh -8%, Tau ThT inhib -17%, Tau fibril FP 22µM*, Coupling enz -4 and Tau fluor counter 14µM*[quencher].
For Cc1ccccc1-c1ccnc2[nH]n(-c3ccccc3)c(=O)c12 the results were USP1 inh -4%, Tau ThT inhib inconclusive, Tau fibril FP -5%, Coupling enz 2 and Tau fluor counter -22%.
`CCc1ccccc1NC(=O)Nc1ccc(F)cc1` gave USP1 inh -15%, Tau ThT inhib -7%, Tau fibril FP 1%, Coupling enz 3 and Tau fluor counter -9%.
N#C/C(=C/c1ccc(N2CCCCC2)o1)c1cccc(F)c1 was read as USP1 inh 18µM*, Tau ThT inhib 13µM*, Tau fibril FP inconclusive, Coupling enz -29 and Tau fluor counter inconclusive.
`Oc1cc(-c2ccccc2)c2ccccc2c1` gave USP1 inh -21%, Tau ThT inhib 14µM*, Tau fibril FP inconclusive, Coupling enz -60* and Tau fluor counter inconclusive.
Screening CC/C=C\C/C=C\C/C=C\C/C=C\C/C=C\C/C=C\CCC(=O)O[C@H](COCCCCCCCCCCCCCCCC)COP(=O)([O-])OCC[N+](C)(C)C returned Tau ThT inhib -11%, Tau fibril FP -8%, Coupling enz -5 and Tau fluor counter -7%.
`Cc1ccc(NC(=O)CSC(C)c2nc3ccccc3c(=O)[nH]2)cc1` (configuration not stated) gave USP1 inh -2% and Coupling enz -16.
`COc1ccc2[nH]cc(CCNC(=O)Nc3cccc(F)c3)c2c1` gave USP1 inh -18%, Tau ThT inhib inconclusive, Tau fibril FP inconclusive and Tau fluor counter 25µM*[quencher].
`CN1CCc2nc3sc(C(=O)NCc4ccccc4)c(N)c3cc2C1` gave USP1 inh -24%, Tau ThT inhib 14µM*, Tau fibril FP -12%, Coupling enz -6 and Tau fluor counter inconclusive.
Screening CCCc1cc(-c2[nH]ncc2-c2ccc3c(c2)OCCCO3)c(O)cc1OC returned Tau ThT inhib inconclusive, Tau fibril FP -13%, Coupling enz -13 and Tau fluor counter 10µM*[quencher].
COc1cc2c(C#N)c(N3CCN(C)CC3)nc(N)c2c(N)n1 was read as Tau ThT inhib -8%, Tau fibril FP 9%, Coupling enz -13 and Tau fluor counter -4%.
`CC(=O)Nc1sc(NC(=O)c2ccccc2)nc1-c1cccs1` gave USP1 inh -7%, Tau ThT inhib inconclusive, Tau fibril FP -1%, Coupling enz 2 and Tau fluor counter -12%.
CCCCOC(=O)c1ccc(NC(=O)/C=C/c2cccs2)cc1 was read as USP1 inh -19%, Tau ThT inhib 14%, Tau fibril FP 14µM*, Coupling enz 4 and Tau fluor counter inconclusive.
For CC(=O)c1cc(-c2ccccc2)[nH]c1N1CCOCC1 the results were USP1 inh 4%, Tau ThT inhib 32µM*, Tau fibril FP inconclusive, Coupling enz 1 and Tau fluor counter -28%.
`C[C@@H]1C[C@@H]2OC(=O)[C@]3(C)[C@H]2[C@@H](OC3(C)O)[C@]2(C)C(=O)C=C[C@H]12` (some centres not stated) gave USP1 inh -14%, Tau ThT inhib -16%, Tau fibril FP -10%, Coupling enz 6 and Tau fluor counter 17%.
`O=C(Nc1cccc(S(=O)(=O)N2CCOCC2)c1)c1cn(-c2ccccc2)nc1-c1ccccc1` gave USP1 inh -7%, Tau ThT inhib 6%, Tau fibril FP 25µM*, Coupling enz -5 and Tau fluor counter inconclusive.
For COc1ccc(NC2=C(NCCO)C(=O)c3ccccc3C2=O)cc1 the results were USP1 inh 25µM*, Tau ThT inhib 13µM*, Tau fibril FP inconclusive, Coupling enz -43* and Tau fluor counter inconclusive.
`O=C1[C@@H]2CSC(c3ccc(F)cc3)N2C(=O)N1c1ccc(Cl)cc1` (some centres not stated) gave USP1 inh -18%, Tau ThT inhib 1%, Tau fibril FP -1% and Tau fluor counter -19%.
Cc1ccc(C(=O)ONc2ccc(N=O)cc2)cc1 was read as USP1 inh -16%, Tau ThT inhib -27%, Tau fibril FP -3%, Coupling enz -3 and Tau fluor counter -12%.
